Consider 9 compounds from PubChem BioAssay.

SMILES strings stand for the structures. The source made the active and inactive calls. Unless noted, the rule behind the calls is not given here.

Test [1] can be described thus: compound effects on lung adenocarcinoma cell viability – A549, calcein-AM fluorescence, 48 h, basal, profiling panel (AID 1162). Note: test concentration not given here. The note with it: higher = more signal.
The nature of test [2]: compound effects on differentiated 3T3-L1 adipocyte viability – cell-based, 3T3-L1 adipocytes, calcein-AM fluorescence, 48 h, basal, profiling panel (AID 1163). Note: test concentration not given here. The conditions noted are these: 3T3-L1 adipocytes viability, higher = more signal.
Test [3] can be described thus: compound effects on hepatocellular carcinoma cell viability – HepG2, calcein-AM fluorescence, 48 h, basal, profiling panel (AID 1164). Note: test concentration not given here. The note with it: higher = more signal.
Test [4] is described as follows: compound effects on multiple myeloma cell viability – MM1S, calcein-AM fluorescence, 48 h, basal, profiling panel (AID 1165). Note: test concentration not given here. The conditions noted are these: higher = more signal.
Test [5] is described as follows: calcein-AM signal in unstimulated myeloma cells – cell-based, calcein-AM fluorescence, 48 h, PK04 Diversity Set, profiling panel (AID 1166).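 Note: cells grown under basal conditions without added stimulus; test concentration not given here.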 The conditions noted are these: RPMI8226 myeloma viability, higher = more signal.
The nature of test [6]: JC-1 mitochondrial signal, unstimulated HepG2 cells – cell-based, JC-1 fluorescence, 24 h, 100 nL compound, profiling panel (AID 1167). Note: test concentration not given here. The note with it: HepG2 mitochondrial potential, higher = more signal.
Test [7] can be described thus: JC-1 mitochondrial signal, unstimulated adipocytes – cell-based, JC-1 fluorescence, 3T3-L1 adipocytes, 24 h, 100 nL compound, profiling panel (AID 1168). Note: test concentration not given here. The note with it: JC-1 mitochondrial fluorescence, higher = more signal, called active from +8 up or from −8 down.
Test [8] is described as follows: JC-1 mitochondrial signal, unstimulated myeloma cells – cell-based, JC-1 fluorescence, RPMI8226, 24 h, 100 nL compound, profiling panel (AID 1169). Note: test concentration not given here. The conditions noted are these: JC-1 mitochondrial potential fluorescence, higher = more signal.
Test [9] is described as follows: JC-1 mitochondrial signal, unstimulated MM1S myeloma – cell-based, JC-1 fluorescence, 24 h, 100 nL compound, profiling panel (AID 1170). Note: test concentration not given here. The conditions noted are these: MM1S mitochondrial potential, higher = more signal.
Test [10] can be described thus: resazurin metabolic signal in A549 cells – cell-based, resazurin fluorescence, 24 h, PK04 Diversity Set, profiling panel (AID 1171). Note: test concentration not given here. The note with it: A549 viability, higher = more signal, called active from +8 up or from −8 down. In general terms: Alamar Blue is a resazurin reagent that responds to reducing activity.
Test [11] is described as follows: resazurin metabolic signal in HepG2 cells – cell-based, resazurin fluorescence, 24 h, PK04 Diversity Set, profiling panel (AID 1172). Note: test concentration not given here. The note with it: HepG2 viability, higher = more signal.
Test [12] in a line: budding yeast growth changes without added modifier – OD600, strain BY4716, 24 h, basal condition, primary screen (AID 1173). The conditions noted are these: S. cerevisiae BY4716 growth, OD600, 24 h; higher = more signal, called active from +8 up or from −8 down.
Test [13] can be described thus: viability profiling in MM1S myeloma cells – cell-based, resazurin fluorescence, basal, 24 h, PK04 Diversity Set, profiling panel (AID 1174). Note: test concentration not given here. The note with it: higher = more signal, called active from +8 up or from −8 down.
Test [14] deals with Dihydroorotate dehydrogenase (quinone), mitochondrial (Plasmodium falciparum (isolate 3D7)) (UniProt Q08210). Nature of the test: inhibition of P. falciparum DHODH – biochemical, C-terminal His tag, absorbance 600 nm, primary screen (AID 1175).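 Note: recombinant parasite enzyme with a five histidine tag at its C terminus; test concentration not given here.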 The note with it: PfDHODH enzyme, DCIP absorbance 600 nm; higher = more signal, called active from +8 up or from −8 down.
Chain of Dihydroorotate dehydrogenase (quinone), mitochondrial (Plasmodium falciparum (isolate 3D7)) (Q08210 whole entry, looked up): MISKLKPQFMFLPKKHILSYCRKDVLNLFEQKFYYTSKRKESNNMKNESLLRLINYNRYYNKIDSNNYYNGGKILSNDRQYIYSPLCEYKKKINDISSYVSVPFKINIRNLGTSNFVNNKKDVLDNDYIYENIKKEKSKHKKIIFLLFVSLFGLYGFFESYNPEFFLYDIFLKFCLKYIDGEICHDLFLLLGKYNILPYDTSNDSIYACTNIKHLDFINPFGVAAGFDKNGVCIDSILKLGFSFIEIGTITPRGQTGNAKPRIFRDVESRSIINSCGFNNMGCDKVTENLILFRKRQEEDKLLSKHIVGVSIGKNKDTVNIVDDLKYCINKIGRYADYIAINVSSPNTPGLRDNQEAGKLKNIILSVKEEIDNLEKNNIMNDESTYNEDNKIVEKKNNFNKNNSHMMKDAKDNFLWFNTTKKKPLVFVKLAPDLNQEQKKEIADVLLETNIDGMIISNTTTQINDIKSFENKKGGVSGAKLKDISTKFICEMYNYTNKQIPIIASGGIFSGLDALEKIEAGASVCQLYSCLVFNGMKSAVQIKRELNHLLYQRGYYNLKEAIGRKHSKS
A short description of test [15]: inhibition of PAO1 biofilm formation – strain PAO1, LB-PBS medium, absorbance 600 nm, primary screen (AID 1176). Note: test concentration not given here. The note with it: P. aeruginosa PAO1 growth/biofilm, A600, 12 h; higher = more signal.
A short description of test [16]: growth modulation of vineyard yeast isolate – strain RM11-1a, OD600, basal, 24 h, primary screen (AID 1177).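 Note: cultures grown under basal conditions with no added stressor; test concentration not given here.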 The note with it: S. cerevisiae RM11-1a growth, OD600, 24 h; higher = more signal, called active from +8 up or from −8 down.
Test [17] is described as follows: growth of efflux-deficient E. coli DRC39 – strain DRC39, OD650, 24 h, E. coli filamentation inducers, primary screen (AID 1178).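 Note: growth measured as culture turbidity by optical density at 650 nm; test concentration not given here.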 The note with it: E. coli DRC39 acrAB, higher = more signal, called active from +8 up or from −8 down.
A short description of test [18]: growth of efflux-deficient E. coli DRC39 – strain DRC39, OD650, 48 h, E. coli filamentation inducers, primary screen (AID 1179).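 Note: screen aims at cell division blockers that make cells filament.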 The conditions noted are these: E. coli DRC39 delta-acrAB growth, higher = more signal, called active from +8 up or from −8 down.
Test [19] is described as follows: viability profiling in RPMI8226 myeloma cells – cell-based, resazurin fluorescence, basal, 24 h, PK04 Diversity Set, profiling panel (AID 1180).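 Note: RPMI8826 multiple myeloma cell line at 5000 cells per well; test concentration not given here.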 The conditions noted are these: higher = more signal.
Test [20] concerns the target E3 ubiquitin-protein ligase XIAP (Homo sapiens) (UniProt P98170). Description: small molecules binding XIAP protein – biophysical, small-molecule microarray, fluorescence 635 nm, primary screen (AID 1181).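 Note: score merges 667 nm emission and signal to noise over triplicate slides.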 The conditions noted are these: higher = more signal.

Chain of E3 ubiquitin-protein ligase XIAP (Homo sapiens) (P98170 whole entry, looked up): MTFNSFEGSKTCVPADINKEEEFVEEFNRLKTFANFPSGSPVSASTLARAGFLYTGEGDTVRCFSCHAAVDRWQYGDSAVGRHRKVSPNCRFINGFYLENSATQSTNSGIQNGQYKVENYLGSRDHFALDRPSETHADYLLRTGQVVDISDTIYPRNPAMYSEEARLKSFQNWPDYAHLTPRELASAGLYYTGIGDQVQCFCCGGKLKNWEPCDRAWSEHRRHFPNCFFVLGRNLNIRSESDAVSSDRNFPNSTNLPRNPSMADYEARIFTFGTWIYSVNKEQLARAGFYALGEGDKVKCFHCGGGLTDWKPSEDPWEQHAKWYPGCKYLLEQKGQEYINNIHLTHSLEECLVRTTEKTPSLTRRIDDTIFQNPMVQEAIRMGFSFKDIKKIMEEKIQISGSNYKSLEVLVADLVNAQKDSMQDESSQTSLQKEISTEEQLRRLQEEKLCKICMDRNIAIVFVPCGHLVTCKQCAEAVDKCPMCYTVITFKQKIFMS

In the case of `CC(C)(C)OC(=O)CC[C@@]1(C(=O)NCCN2CCOCC2)N=C(c2ccc(OCCCO)cc2)O[C@@H]1c1ccccc1`, the z-score in test [1] was 0.694; in test [2] it was 0.571; in [3], 0.564; in test [4], 0.586; in test [5], 1.26; in [6], -0.0256. Moreover, the z-score was 0.66 (inactive) in test [7]; -0.707 in test [8]; -0.514 in [9]; -0.24 (inactive) in test [10]; -0.781 in test [11]; -0.712 (inactive) in test [12]. The z-score in [13] is 0.596 (inactive); in test [15], -0.347 (inactive); in test [16], 0.572 (inactive); in test [17], 1.15 (inactive); in [18] it was 1.32 (inactive); in test [19] it was 0.641. The composite z-score in test [14] was -0.317 (inactive); in test [20], 0.228.

As for `CN(C)C(=O)[C@]1(CCC(=O)OC(C)(C)C)N=C(c2ccc(OCCCO)cc2)O[C@@H]1c1ccccc1N=[N+]=[N-]`, the z-score in test [1] was 0.0413; in [2] it was 0.473; in [3], 0.333; in [4], -0.629; in test [5], 0.0141; in test [6], 2.25. Moreover, the z-score in test [7] was 2.52 (inactive); in [8], -0.568; in [9], -0.325; in [10] it was 1.84 (inactive); in test [11], 1.49; in test [12], 0.192 (inactive). The z-score in [13] is -0.556 (inactive); in [15] it was -0.758 (inactive); in [16], 1.61 (inactive); in [17] it was 0.752 (inactive); in test [18], 0.701 (inactive); in [19], 0.407. In addition, the composite z-score was 0.565 (inactive) in test [14] and 0.0317 in [20].

Regarding `CCOC(=O)C[C@H]1[C@H](OC(=O)Cc2ccc3c(c2)OCO3)[C@@H](NC(=O)c2ccc(-c3ccccc3)cc2)c2cc(OCCCO)ccc2N1C(=O)c1ccccc1`, the z-score in test [1] is 1.8; in test [2] it was 0.127; in test [3], 1.66; in test [4], -0.262; in test [5] it was 0.0317; in test [6], 3.09. The z-score is -0.288 (inactive) in test [7]; 0.965 in test [8]; -0.0178 in [9]; 0.328 (inactive) in test [10]; 0.0575 in [11]; 0.188 (inactive) in [12]. In addition, the z-score in test [13] was 0.106 (inactive); in test [15] it was 0.608 (inactive); in test [16], 0.412 (inactive); in test [17] it was 1.02 (inactive); in test [18], 1.16 (inactive); in test [19] it was -0.264. Further, the composite z-score in test [14] is -0.0887 (inactive); in [20] it was -0.17.

Regarding `CN1C(=O)C2C=CC(C(O)c3ccccn3)N(Nc3ccccc3)C2C1=O` (stereo not given), the z-score in [1] is 0.169; in test [2], -0.103; in test [3], -0.164; in [4], -0.309; in test [5], 0.497; in test [6], -0.562. Besides, the z-score in test [7] is -0.234 (inactive); in test [8], 0.184; in test [9], 0.0223; in test [10] it was -0.205 (inactive); in test [11] it was -1.03; in test [12], 0.727 (inactive). In addition, the z-score in [13] is -0.467 (inactive); in test [15] it was 1.28 (inactive); in [16] it was 1.57 (inactive); in test [17], -0.206 (inactive); in test [18], -0.387 (inactive); in test [19], -0.878. Moreover, the results for the composite z-score in [14] and in test [20] were 1.42 (inactive) and 0.742, respectively.

Turning to `COC(=O)c1ccc(C(O)C2C=CC3C(=O)N(c4ccccc4)C(=O)C3N2Nc2ccc(C#N)cc2)o1` (stereo not given), the z-score in test [1] is 0.88; in [2] it was 0.0728; in test [3], 2.04; in [4], -0.182; in test [5], -1.52; in test [6] it was 0.822. Moreover, the z-score in test [7] was -0.559 (inactive); in test [8], 0.111; in [9], -0.849; in test [10], 0.276 (inactive); in test [11], -0.407; in test [12], -0.959 (inactive). Moreover, the z-score in [13] was -0.582 (inactive); in [15], 1.38 (inactive); in test [16], 0.0055 (inactive); in [17], -1.52 (inactive); in [18], -0.249 (inactive); in test [19] it was -0.357. Further, the composite z-score in [14] was -0.847 (inactive); in [20], -0.22.

As for `O=C1C2C=CC(C(O)c3ccc(F)cc3)N(Nc3ccccc3)C2C(=O)N1c1ccccc1` (stereo not given), the z-score in test [1] was 0.257; in [2], -1.66; in test [3], -0.114; in test [4], 0.561; in test [5], -0.149; in test [6], -1.58. Besides, the z-score is -0.0708 (inactive) in test [7]; -0.0118 in test [8]; -1.01 in [9]; -0.111 (inactive) in [10]; -1.24 in test [11]; -3.05 (inactive) in [12]. The z-score is -1.33 (inactive) in [13]; 0.888 (inactive) in test [15]; 0.723 (inactive) in test [16]; -0.811 (inactive) in test [17]; 0.128 (inactive) in [18]; -0.535 in test [19]. Moreover, the figures for the composite z-score in test [14] and in test [20] were 0.485 (inactive) and -0.229, respectively.

With `COC(=O)[C@@]1(Cc2ccccc2N=[N+]=[N-])COC(c2ccc(OCCCO)cc2)=N1`, the z-score in [1] is -0.851; in test [2], -1.01; in test [3] it was -0.388; in [4], -3.53; in test [5], -2.82; in test [6], -0.472. The z-score in [7] was -0.605 (inactive); in test [8] it was -0.125; in [9], -0.0849; in test [10], 0.468 (inactive); in [11], -0.799; in [12], -10.7 (active). The z-score is -1.43 (inactive) in test [13]; 0.907 (inactive) in test [15]; 1.42 (inactive) in test [16]; -0.993 (inactive) in [17]; -1.46 (inactive) in [18]; -0.496 in test [19]. Further, the composite z-score was 0.215 (inactive) in [14] and 0.0593 in test [20].

As to `COC(=O)c1ccc(OC)c(/C=C\CC(OC(C)=O)c2ccccc2)c1` (stereo not given), the z-score in test [1] is -1.01; in test [2], 0.386; in test [3], -0.753; in [4], -1.4; in test [5], -2.39; in [6], -0.995. Also, the z-score was -1.15 (inactive) in [7]; -0.578 in test [8]; 0.0862 in test [9]; 0.519 (inactive) in [10]; 0.0209 in test [11]; -1.17 (inactive) in [12]. Besides, the z-score in [13] was -0.345 (inactive); in [15], -0.351 (inactive); in test [16] it was -0.639 (inactive); in test [17], 0.0847 (inactive); in [18] it was -0.396 (inactive); in test [19] it was -1.1. The composite z-score in test [14] is -3.79 (inactive); in test [20], 0.0131.

With `O=C(CS)NCCCCCCNC(=O)[C@H]1C[C@H]2C(=O)NCC(=O)N2[C@H]1c1ccc(O)cc1`, the z-score in test [1] was 0.324; in test [2], 0.277; in [3], 0.555; in [4], -0.31; in test [5] it was 0.325; in test [6], -0.32. Moreover, the z-score in test [7] is -0.607 (inactive); in test [8], -0.645; in test [9], -0.459; in test [10] it was -0.27 (inactive); in test [11], -0.0808; in test [12], 0.309 (inactive). The z-score in test [13] was -0.722 (inactive); in test [15], 0.395 (inactive); in test [16] it was -0.14 (inactive); in test [17], -0.389 (inactive); in test [18], -0.405 (inactive); in test [19], -0.521. In addition, the composite z-score in test [14] is -0.864 (inactive); in test [20] it was 0.102.
